# Experimental data taken from PubChem BioAssay AID624300 (Southern Research Specialized Biocontainment Screening …, 2012).
# Hit rate of the full screen: of about 2,400 compounds, about 360 (15%) were called active.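 Rule for the calls: active = viability falls under 70% at one or more tested concentrations, taken as toxicity; inactive = viability stays over 70% at every dose.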 A selection follows. Entries with a potency or affinity are not part of this list.
# Experiment: HeLa cell cytotoxicity, dose response, cytotoxicity control for MgcRacGAP inhibitor project (AID 624300)
# Conditions: CellTiter-Glo luminescence, 24 h; series mostly up to 100 µM
row,SMILES,outcome
1,Cc1ncc(CO)c(/C=N/Nc2ccc(C(F)(F)F)cn2)c1O,inactive
2,CCOc1cc(/C=N/NC(=O)CCCC(=O)NC2CCCCC2)ccc1O,inactive
3,COc1cc(/C=C/C(=O)OCC(=O)N2CCN(S(=O)(=O)c3ccc(C)cc3C)CC2)ccc1O,inactive
4,CCN(CC)CCC(=O)N1C/C(=C/c2ccccc2)C(=O)/C(=C\c2ccccc2)C1,inactive
5,CCOc1cc(/C=C2\CN(CC)C/C(=C\c3ccc(O)c(OCC)c3)C2=O)ccc1O,inactive
6,CC(C)c1ccc(CNc2ccc(N3CCOCC3)cc2)cc1,inactive
7,CC1CCN(S(=O)(=O)c2ccc3c(c2)C(Cl)(Cl)C(=O)N3)CC1,inactive
8,CCOc1cc(/C=C2\CN(C)C/C(=C\c3ccc(O)c(OCC)c3)C2=O)ccc1O,inactive
9,CCOc1cc(CNc2ccc3[nH]c(=O)[nH]c3c2)ccc1OCC(=O)NC(C)(C)C,inactive
10,O=C1CSC(=Nc2ccc(O)cc2)N1,inactive
11,CCN(CC)S(=O)(=O)c1cccc(-c2n[nH]c(=S)n2/N=C/c2ccc(C(=O)OC)cc2)c1,inactive
12,c1cc2c(cc1NC1CCCCCC1)OCO2,inactive
13,CC(=O)N1CCC(=NNC(=O)c2cc3ccccc3cc2O)CC1,inactive
14,C/C(=N\Nc1ccc([N+](=O)[O-])cc1)c1ccc(N)cc1,inactive
15,COc1cccc(NC2=C(C#N)C(=O)NC(c3cccc(OC)c3O)S2)c1 (centres undefined),inactive
16,COc1ccc(NCc2cc(=O)[nH]c3ccccc23)cc1,inactive
17,Cn1c(=O)c2ccccc2n2c(=S)[nH]nc12,inactive
18,CC(OC(=O)CCN=C1NS(=O)(=O)c2ccccc21)C(=O)Nc1ccc(N(C)C)cc1 (centres undefined),inactive
19,CCNC(=S)Nc1cc2oc3ccccc3c2cc1OC,inactive
20,COc1cc2c(cc1NC(=S)Nc1cccc3ccccc13)oc1ccccc12,inactive
21,CC(=O)Nc1ccc(N=Nc2ccc(O)cc2)cc1,inactive
22,CCN(C=NC1=NN(c2cccc(C(F)(F)F)c2)CC1)CC,inactive
23,COc1ccc(N2CCN(c3ncccn3)CC2)cc1,inactive
24,O=C(Cn1sc2ccccc2c1=O)Nc1ccccc1,inactive
25,O=C(Cn1sc2ccccc2c1=O)Nc1ccc(F)cc1,inactive

row,SMILES,outcome
1,Cc1ccc(-n2sc3ccccc3c2=O)cc1,inactive
2,S=C(NCc1ccco1)NCc1ccco1,inactive
3,COc1cc(CN2CCC(C(=O)N3CCCC(C)C3)CC2)cc(Br)c1O (centres undefined),inactive
4,O=C(NC(=S)Nc1ccc(O)cc1)C1CCCC1,inactive
5,COc1cc(/C=N/N=C2/SCC(=O)N2c2ccc(O)cc2)ccc1O,inactive
6,CN(C)c1ccc(NC(=O)CCN2C(=O)c3cccc([N+](=O)[O-])c3C2=O)cc1,inactive
7,COc1cccc(Nc2ccc(N3CCCCC3)cc2)c1OC,inactive
8,C=CCNC(=S)N1CCN(Cc2ccc3c(c2)OCO3)CC1,inactive
9,CCOc1ccc(C2NC(=O)C(C#N)=C(S)N2c2ccc(C)cc2)cc1OC (centres undefined),inactive
10,COc1ccc(NC(=O)Nc2ccc(N(C)C)cc2)cc1,inactive
11,CN(CCCCCCN(C)Cc1ccccc1O)Cc1ccccc1O,inactive
12,CCCc1c(C)[nH]c2ccc(C(=O)O)cc2c1=S,inactive
13,Nc1nc(Sc2ccc([N+](=O)[O-])c3nonc23)c2[nH]cnc2n1,inactive
14,CCOC(=O)c1c(/N=C/C2=C(O)CCCC2=O)sc(C)c1C,inactive
15,O=C(O)c1cccc(-n2sc3ccccc3c2=O)c1,inactive
16,Clc1ccccc1-c1nc(/C=N/N2CCOCC2)c2ccccn12,inactive
17,O=C(CN1CCc2ccccc2C1)Nc1ccccc1C(F)(F)F,inactive
18,O=C(N/N=C/c1ccc(O)cc1)c1csc2c1CCCC2,inactive
19,Oc1ccc(-c2nccs2)cc1,inactive
20,CCN=c1scc(C)n1/N=C/c1cc(Br)c(O)c(OC)c1,inactive
21,Cc1cc(=O)[nH]c2c(N=Nc3ccc(O)cc3)c(N)nn12,inactive
22,CC1(C)CC(=O)C2=C(C1)Nc1ccccc1S2,inactive
23,COc1cccc(/C=N/n2c(-c3n[nH]c4c3CCC4)n[nH]c2=S)c1O,inactive
24,O=C1CCC(C2CCc3cc(O)ccc3C2)C1 (centres undefined),inactive
25,CCOc1ccccc1CN1CCC(N2CCOCC2)CC1,inactive

row,SMILES,outcome
1,CC(C)CC(=O)N1CCN(Cc2cccc([N+](=O)[O-])c2)CC1,inactive
2,CCOc1cc(/C=N/NC(=O)CCc2n[nH]c(=O)[nH]c2=O)ccc1O,inactive
3,COc1ccc(-c2cn[nH]c2-c2ccc(O)cc2O)cc1OC,inactive
4,S=c1[nH]nc(-c2cccnc2)n1/N=C/c1cccs1,inactive
5,COc1cc2cc(-c3ccc(O)cc3O)nc(C)c2cc1OC,inactive
6,Oc1ccc(-c2csc(-c3cccnc3)n2)cc1O,inactive
7,COc1ccc(C2NC(=O)C(C#N)=C(S)N2c2ccc(C)cc2)cc1OC (centres undefined),inactive
8,N#CC1(Nc2ccc(-c3ccc(NC4(C#N)CCCC4)cc3)cc2)CCCC1,inactive
9,Nc1ccc(N2CCCCC2)c(Cl)c1,inactive
10,Cc1cccc(NC2=C(C#N)C(=O)NC3(CCCC3)S2)c1,inactive
11,COC(=O)C1=C(C)N(CC2CCCO2)C(=O)/C1=C\c1ccc(O)cc1 (centres undefined),inactive
12,CCOc1cc(/C=C2/N=C(C)C(C(=O)OC)=C2O)ccc1O,inactive
13,COc1cc(-c2nc3ccccn3c2/N=C/c2cc(OC)c(O)cc2Cl)ccc1O,inactive
14,COc1cc(-c2nc3cnccn3c2Nc2c(C)cccc2C)ccc1O,inactive
15,Cc1ccccc1CN(C)CCc1ccccn1,inactive
16,Cc1nc(S/C(=C\c2ccc(-c3ccc(C(=O)O)c(Cl)c3)o2)C(=O)O)n[nH]1,inactive
17,Cc1ccc(S(=O)(=O)Nc2ccc(N(C)C)cc2)cc1,inactive
18,O=C1c2ccccc2C(=O)C1c1ccc(O)cc1,inactive
19,Oc1ccc(N=Nc2ccccc2)cc1,inactive
20,Cc1ccc(S(=O)(=O)/N=S(/c2ccccc2)C(C)C)cc1 (centres undefined),inactive
21,COc1cc2c(cc1OC)C(c1cc(Br)c(OC)c(OC)c1)CC(=O)N2 (centres undefined),inactive
22,CN(C)c1ccc(NC(=O)c2cccc(N3C(=O)C4C5C=CC(C5)C4C3=O)c2)cc1 (centres undefined),inactive
23,CC(C(=O)NC(=O)NC1CCCCC1)N1CCN(c2ccc(O)cc2)CC1 (centres undefined),inactive
24,COc1ccc(N[C@@H]2CCN3C(=O)c4ccccc4[C@@H]3C[C@H]2O)cc1,inactive
